# Measurements as given in PubChem BioAssay (NCATS).
# Inconclusive results are not listed. Unmarked numbers belong to inactive results. Activity calls are given as the source filed them. Calls follow the shape of the dose curve; as a rule, active = well fitted cell-killing curve with a large enough effect; inconclusive = small, poorly fitted or top-dose-only effect, or effect the other way; inactive = no such curve, though single readings can be large or run the other way.
# Test: Viability qHTS for spleen associated tyrosine kinase inhibitor (SYKi) naive MV4-11 cells (AID 1963823); also: nearly all actives have a fitted effect of over 40% in size
# Settings: MV4-11 AML viability, CellTiter-Glo luminescence, 72 h; series mostly up to 45 µM; viability (% of control): at the top concentration
# In short: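 SYKi-naive MV4-11 AML cells, 500 per well, were exposed to library compounds for 72 hr at 37 C, 5% CO2. Viability was then read by CellTiter-Glo luminescence after 10 min at room temperature.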
# Potency is read from the fitted curve at half-maximal effect.
SMILES,viability (% of control),Potency
Nc1c(-c2ccccc2)nc(Cl)c2c(O)n[nH]c(=O)c12,66.1%,–
CC1CCC2(C(=O)O)CCC3(C)C(=CCC4C5(C)CCC(OC(=O)/C=C/c6ccccc6)C(C)(C)C5CCC43C)C2C1C (stereo not given),5.99% [at 17.3 µM],–
O=C1COc2nccc(-c3ccccc3F)c2CN1Cc1cc(C(F)(F)F)cc(C(F)(F)F)c1,–,11.6 µM (active)
C=C1CC[C@@H]2[C@](C)(CO)[C@H](O)CC[C@@]2(C)[C@@H]1C/C=C1/C(=O)OC[C@@H]1O,–,4.53 µM (active)
O=c1nc(-c2ccccn2)sc2ccccc12,–,1.84 µM (active)
O=C(c1ccccc1)c1c(O)cc(O)cc1O[C@@H]1O[C@H](CO)[C@@H](O)[C@H](O)[C@H]1O,76.1%,–
COC(=O)C1=COC(O[C@@H]2O[C@H](CO)[C@@H](O)[C@H](O)[C@H]2O)/C(=C\COC(=O)c2ccc(OC3OC(CO)C(O)C(O)C3O)c(OC)c2)C1CC(=O)OCCc1ccc(O)cc1 (stereo not given in full),83.5% [at 9.25 µM],–
C=C1C(=O)OC2C1CCC1(C)C(O)CCC(=C)C21 (stereo not given),–,9.2 µM (active)
CC1(C)CC2C(O)C3=C(CC(C)(O)C2C1)C(=O)OC3O (stereo not given),78.1%,–
O=C(/C=C/c1ccccc1)OC[C@H]1O[C@@H](OC(=O)c2cc(O)c(O)c(O)c2)[C@H](O)[C@@H](O)[C@@H]1O,86% [at 17.3 µM],–
C=CC(C)(O)CO[C@@H]1O[C@H](CO)[C@@H](O)[C@H](O)[C@H]1O (stereo not given in full),86.3%,–
C=CC1(C)CC(OC(=O)C(=C)C(O)COC(C)=O)C(C(=C)C(=O)OC)C(O)C1C(=C)CO (stereo not given),–,8.93 µM (active)
Cc1ccc(NS(=O)(=O)c2cc3c(cc2N[C@H](C)CO)NC(=O)CC3)cc1C,–,20.6 µM (active)
O=C1C(Cl)=C(N2CCOCC2)C(=O)N1c1ccc(Cl)c(Cl)c1,–,5.63 µM (active)
CC(C)CC(=O)c1c(O)cc2c(c1O)C(CC(C)C)C1=C(O2)C(C)(C)C(=O)C(C)(C)C1=O (stereo not given),–,8.93 µM (active)
CC1=CC(=O)CC(C)(C)C1(O)CCC(C)O (stereo not given),67.2%,–
O=C(O[C@H]1[C@@H]2C=CO[C@@H](O[C@@H]3O[C@H](CO)[C@@H](O)[C@H](O)[C@H]3O)[C@@H]2[C@@]2(CO)O[C@@H]12)c1ccc(O)cc1,88% [at 17.3 µM],–
C#CCN(Cc1cc2c(=O)n(C)c(CN3CCN(C)CC3)nc2cc1Cl)c1ccc(C(=O)NCc2cccnc2)cc1,2.34%,–
CC(C)=CC/C=C(\C)[C@H]1CC[C@]2(C)[C@@H]1[C@H](O)C[C@@H]1[C@@]3(C)CC[C@H](O)C(C)(C)[C@@H]3[C@@H](O[C@@H]3O[C@H](CO)[C@@H](O)[C@H](O)[C@H]3O)C[C@]12C,73.4%,–
O=C(O[C@H]1[C@@H]2C=CO[C@@H](O[C@@H]3O[C@H](CO)[C@@H](O)[C@H](O)[C@H]3O)[C@@H]2[C@@]2(CO)O[C@@H]12)c1ccc(O)c(O)c1,84.5% [at 17.3 µM],–
Cc1ccc(NS(=O)(=O)c2ccc3c(c2)CCC(=O)N3)cc1C,–,11.6 µM (active)
COC(=O)c1ccnc(-c2cc(C(=O)Nc3ccc(C4(N)CC4)cc3)ccn2)c1,6.63%,–
CC1(C)CCC2(C(=O)OC3OC(COC4OC(CO)C(O)C(O)C4O)C(O)C(O)C3O)CCC3(C)C(=CCC4C5(C)CCC(O)C(C)(C(=O)O)C5CCC43C)C2C1O (stereo not given),83.4% [at 9.25 µM],–
CCN(CC)CCOc1ccc2c(c1)C(=O)c1cc(OCCN(CC)CC)ccc1-2,–,13.3 µM (active)
Cc1cc(CN)cc(C)c1NC(=O)c1ccc(-c2cc(Cl)ccc2Cl)o1,–,6.51 µM (active)
CCN[C@@H]1C[C@H](N)[C@@H](O[C@H]2OC(CN)=CC[C@H]2N)[C@H](O)[C@H]1O[C@H]1OC[C@](C)(O)[C@H](NC)[C@H]1O,85% [at 17.3 µM],–
OC[C@@]1(O)CO[C@H](OC[C@H]2O[C@@H](OC(CCCCc3ccc(O)cc3)CCc3ccc(O)cc3)[C@H](O[C@H]3OC[C@](O)(CO)[C@H]3O)[C@@H](O)[C@@H]2O)[C@@H]1O (stereo not given in full),106% [at 17.3 µM],–
OC[C@H]1O[C@@H](O[C@@H]2OC=C[C@H]3[C@H](O)[C@@H]4O[C@]4(CO)[C@@H]23)[C@H](O)[C@@H](O)[C@@H]1O,84.6%,–
COC(=O)[C@H](O)[C@H]1C(C)(C)[C@H](OC(=O)C(C)C)[C@@]2(O)C(=O)[C@]1(C)C1CC[C@]3(C)C(CC(=O)O[C@H]3c3ccoc3)[C@]13O[C@@H]32 (stereo not given in full),47.6% [at 17.3 µM],–
Cc1csc2c(N[C@@H](C)CN3CCN(S(=O)(=O)c4ccc(Cl)c(Cl)c4)CC3)ncnc12,–,0.259 µM (active)
